# From PubChem BioAssay AID1347383 (Zoeller Lab, School of Medicine, Boston University, 2020)
# Calls of active or inactive are those of the source.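 How the source made its calls: active means cell survival after UV exposure 2 SD above solvent-only control wells at 10 µM, confirmed on one or two repeats; inactive means the rest.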
# Experiment: cell survival after pyrene fatty acid photosensitization – ZR-82 cells, Analyticon library, screen 2, phospholipid biosynthesis inhibitor project, primary screen (AID 1347383);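 further: survival reflects blocked phospholipid synthesis cutting uptake of the phototoxic fatty acid; compound and fatty acid exposure 3 h then viability read next day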
# Conditions: ZR-82 CHO cells, pyrene-fatty acid UV killing, CellTiter Blue; at 10 µM; peroxisome-deficient CHO-K1 variant; with DGAT-1, DGAT-2 and ACAT inhibitors
row,SMILES,outcome
1,C/C=C/CCC1Cc2cc(O)c(CCCC)c(O)c2C(=O)O1 (stereo not given),inactive
2,CC(C)(O)C1OC1C1=CC(=O)C2(C)OC2C1O (stereo not given),inactive
3,CCC(O)c1cccc(O)c1CN (stereo not given),inactive
4,O=C1c2c(O)cc(O)cc2OC(c2cc(O)c(O)c(O)c2)C1O (stereo not given),inactive
5,Oc1ccc([C@@H]2Oc3cc(O)cc(O)c3C[C@@H]2O)cc1,inactive
6,COC(=O)/C=C/C1(O)C=CC(=O)C=C1,inactive
7,CCC(C)C(=O)O[C@H]1CCC=C2C=C[C@H](C)[C@H](CC[C@@H](O)C[C@@H](O)CC(=O)O)[C@H]21 (stereo not given in full),inactive
8,O=c1ccn(C2OC(CO)C(O)C2O)c(=O)[nH]1 (stereo not given),inactive
9,C=C(C)[C@@H]1Cc2cc3c(cc2O1)OC[C@@]1(O)c2ccc(O)cc2O[C@@H]31,inactive
10,C[C@@H]1O[C@@H](Oc2c(-c3ccc(O)cc3)oc3cc(O)cc(O)c3c2=O)[C@H](O)[C@H](O)[C@H]1O,inactive
11,C=CC(C)(C)c1cc(/C=C/C(=O)c2ccc(OC)cc2)c(O)cc1O,inactive
12,COc1ccc(C2(O)c3ccccc3NC(=O)C2OC)cc1 (stereo not given),inactive
13,CC1=C2C[C@H]3O[C@@]3(C)CCC3O[C@@]3(C)C[C@@]2(O)OC1=O (stereo not given in full),inactive
14,O=c1ccc2ccc(O)cc2o1,inactive
15,C/C1=C\C[C@]2(C)C(=O)C(O)=C([C@H](C)CO)[C@H]2C/C=C(\C)[C@@H](O)CC/C(C)=C/CC1,inactive
16,COc1cc(O[C@@H]2O[C@H](CO)[C@@H](O)[C@H](O)[C@H]2O)cc(OC)c1OC,inactive
17,CC(=O)C(C)C1OC(CCO)c2cc(C)ccc2C1C (stereo not given),inactive
18,CC(=O)O[C@H]1CC2C(COC(=O)CC(C)C)=CO[C@@H](OC(=O)CC(C)C)C2[C@@]12CO2 (stereo not given in full),inactive
19,CC(=O)OC1C(=O)C2C3OCC4=C3[C@@](C)(CC[C@@H]4O)CC[C@]2(C)[C@H]1C(C)C (stereo not given in full),inactive
20,CCCCCC(O)CC(O)CC(=O)O (stereo not given),inactive

row,SMILES,outcome
1,C[C@H]1C=CC2=CCCC[C@@H]2[C@H]1CC[C@@H]1C[C@@H](O)CC(=O)O1,inactive
2,COc1c(C)c2c(c(O)c1C/C=C(\C)CC/C=C(\C)CCC(=O)O)C(=O)OC2,inactive
3,Nc1ccccc1CCCCCCC(=O)O,inactive
4,O=C1CC(c2ccc(O)cc2O)Oc2cc(O)cc(O)c21 (stereo not given),inactive
5,COc1ccc(-c2coc3cc(O)cc(O)c3c2=O)cc1,inactive
6,O=C(O)c1cc(O)c2c(c1)C(=O)c1cccc(O)c1C2=O,inactive
7,C=C[C@@]1(C)CCC2=C(C1)C(=O)CC1[C@](C)(C(=O)O)CCC[C@]21C (stereo not given in full),inactive
8,CC/C=C\C/C=C\C/C=C\CCCCCCCC(=O)OCC(O)COC1OC(CO)C(O)C(O)C1O (stereo not given),inactive
9,O=C(O)c1ccc(CO)o1,inactive
10,C[C@]12CC[C@@H]3c4ccc(O)cc4CC[C@H]3[C@@H]1CCC2=O,inactive
11,O=C1CC(c2ccc(O)cc2)Oc2cc(O)cc(O)c21 (stereo not given),inactive
12,COC1=CC(=O)CC(C)C12Oc1cc(OC)cc(O)c1C2=O (stereo not given),inactive
13,Cc1cc(O)c2c(c1)C(=O)c1cccc(O)c1C2=O,inactive
14,CC[C@]12CCCN3CCc4c(n(c5ccccc45)C(=O)C1)[C@@H]32,inactive
15,COc1ccc2ccc(=O)oc2c1,inactive
16,COc1cc2ccc(=O)oc2cc1OC,inactive
17,O=c1ccc2ccc(O[C@@H]3O[C@H](CO)[C@@H](O)[C@H](O)[C@H]3O)cc2o1,inactive
18,COc1cc2c(c3c1C(=O)C[C@@H](C)O3)CCO2,inactive
19,CC1=C(CCCCC(=O)O)COC1=O,inactive
20,C/C=C(\C)C(=O)O[C@@H]1[C@@H](C(C)C)[C@@H](OC(C)=O)C=C(CO)[C@@H]1O,inactive
